Reference: PubChem BioAssay (NCATS)
Results filed as inconclusive are left out. Active and inactive are the calls of the source. Calls come from the whole dose curve; as a rule, active = well fitted inhibition curve with a large enough effect; inconclusive = small, poorly fitted or top-dose-only effect; inactive = flat fitted curve, though single readings scatter.

Columns and labels:
Assay in all cases: qHTS profiling for inhibitors of Plasmodium falciparum proliferation (AID 504749); note: nearly all actives have a fitted effect of over 60% in size
Conditions in all cases: P. falciparum in erythrocytes, SYBR Green DNA, 72 h; series mostly up to 28.7 µM
AS120 = test system: AS120
How it was run: (§1)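 SYBR Green fluorescence (ex 485 nm, em 535 nm) reports parasite DNA after 72 h compound exposure of infected red cells at 0.3% parasitemia, 2.5% hematocrit; signal normalized to 0.29 uM artemisinin and vehicle wells.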

ATS189 = test system: ATS189
How it was run: as §1

ATS95 = test system: ATS95
How it was run: as §1

C2A = test system: C2A
How it was run: as §1

CP185 = test system: CP185
How it was run: as §1

CP191 = test system: CP191
How it was run: as §1

CP192 = test system: CP192
How it was run: as §1

CP194 = test system: CP194
How it was run: as §1

CP201 = test system: CP201
How it was run: as §1

CP203 = test system: CP203
How it was run: as §1

CP211 = test system: CP211
How it was run: as §1

CP215 = test system: CP215
How it was run: as §1

CP217 = test system: CP217
How it was run: as §1

CP237 = test system: CP237
How it was run: as §1

CP238 = test system: CP238
How it was run: as §1

CP247 = test system: CP247
How it was run: as §1

CP250 = test system: CP250
How it was run: as §1

CP252 = test system: CP252
How it was run: as §1

CP256 = test system: CP256
How it was run: as §1

CP260 = test system: CP260
How it was run: as §1

Measured: Potency

CC[N+](CC)(CC(=O)Nc1c(C)cccc1C)Cc1ccccc1
inactive: all assays above

CC(C)c1cc2c(cc1S(=O)(=O)O)[C@@]1(C)CCC[C@@](C)(C(=O)O)[C@@H]1CC2
not listed: CP247
inactive: all other assays above

C[C@H]1COc2c(C3(N)CC3)c(F)cc3c(=O)c(C(=O)O)cn1c23
not listed: CP247 | CP260
inactive: all other assays above

Cc1cccc(C(=O)O)c1O
inactive: all assays above

Cc1onc(-c2ccccc2)c1-c1ccc(S(N)(=O)=O)cc1
not listed: CP215
inactive: all other assays above

CC1CCN(CCCC(=O)c2ccc(F)cc2)CC1
not listed: CP237
inactive: all other assays above

O=C(O)c1ccc[n+]([O-])c1
inactive: all assays above

O=C(Cn1ccnc1[N+](=O)[O-])NCc1ccccc1
inactive: all assays above

COC(=O)c1cccnc1
inactive: all assays above

O=C(CN1CCNCC1)NC1CCCCC1
inactive: all assays above

CN(C(=O)c1c(O)c2ccccc2n(C)c1=O)c1ccccc1
inactive: all assays above

COc1ccccc1Oc1c(NS(=O)(=O)c2ccc(C(C)(C)C)cc2)nc(-c2ncccn2)nc1OCCO
not listed: CP215
inactive: all other assays above

Cc1c(C(=O)NCCO)[n+](=O)c2ccccc2n1[O-]
inactive: all assays above

CCS(=O)(=O)CCn1c([N+](=O)[O-])cnc1C
inactive: all assays above

Cc1cc(=O)[nH]c(=S)[nH]1
inactive: all assays above

CC(N)CCCC(C)(C)O (centres undefined)
inactive: all assays above

COc1ccc(C(=O)N2CCN(CC(=O)N3CCOCC3)CC2)cc1
not listed: CP250
inactive: all other assays above

CC(C)C[C@@H](N)C(=O)O
inactive: all assays above

Cc1c(C)c2c(c(C)c1OC(=O)c1cccnc1)CC[C@@](C)(CCC[C@H](C)CCC[C@H](C)CCCC(C)C)O2
inactive: all assays above

COc1ccccc1OC(=O)Oc1ccccc1OC
not listed: CP203
inactive: all other assays above

NS(=O)(=O)c1ccc(NC(=O)CCC(=O)O)cc1
not listed: CP203
inactive: all other assays above

CC(=O)Nc1ccc(C(=O)O)cc1
not listed: CP203
inactive: all other assays above

COc1ccc(Cc2cnc(N)nc2N)cc1OC
not listed: CP203 | CP260
inactive: all other assays above

CN1CCCN=C1COC(=O)C(O)(c1ccccc1)C1CCCCC1 (centres undefined)
not listed: CP203
inactive: all other assays above

Nc1ncnc2c1ncn2[C@@H]1O[C@H](COP(=O)(O)O)[C@@H](O)[C@H]1O
not listed: CP203
inactive: all other assays above

O=C(O)Cc1ccc(CCNS(=O)(=O)c2ccc(Cl)cc2)cc1
not listed: CP203
inactive: all other assays above

O=C(NCCCN1CCOCC1)c1ccc(Cl)cc1
not listed: CP203
inactive: all other assays above

Cc1cccc(C)c1NC(=O)CC12CCCN1CCC2
not listed: CP203
inactive: all other assays above

O=C(OOC(=O)c1ccccc1)c1ccccc1
not listed: CP203
inactive: all other assays above

O=C1CC[C@@H](C(=O)O)N1
not listed: CP203
inactive: all other assays above

O=C(O)CCC(=O)O
not listed: CP203
inactive: all other assays above

CCOC(=O)[C@H](CCc1ccccc1)N[C@@H](C)C(=O)N1CCC[C@H]1C(=O)O
not listed: CP215
inactive: all other assays above

NC(=O)NS(=O)(=O)c1ccc(N)cc1
not listed: CP203
inactive: all other assays above

O=C(O)Cn1c(C(=O)Nc2nc(-c3ccccc3Cl)cs2)cc2ccccc21
not listed: CP203
inactive: all other assays above

CN/C(=C\[N+](=O)[O-])NCCSCc1csc(CN(C)C)n1
not listed: CP203
inactive: all other assays above

CCOC(N)=O
not listed: CP203 | CP260
inactive: all other assays above
